The test system of assay [1] is Human papillomavirus type 1a protein E7 (residues 44-93). Nature of the assay: HPV1a E7 fragment binders on microarrays, primary screen, biochemical, small-molecule microarray, residues 44-93, 635 nm fluorescence (AID 1108).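 Also: E7 fragment applied at 1 µg/mL in TBST for 1 h at 4 C; score combines spot fluorescence with its signal to noise ratio.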 Conditions: small-molecule microarray binding, fluorescence 635 nm; higher = more signal.
Assay [2] can be described thus: modulators of HCV replicon luciferase signal, primary screen, HCV replication inhibitor project, Huh7 cells, luciferase reporter (AID 1109).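 Also: huh7 hepatoma cells harbouring a luciferase neomycin HCV replicon reporter; luciferase luminescence as measure of HCV replicon replication; test concentration not given here.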 To be noted: 48 h, higher = more signal. Background: Replicon systems follow genome replication, usually without infectious particles.
Assay [3] concerns the target Left-right determination factor 2 (Homo sapiens) (UniProt O00292). Kind of assay: LEFTY2 binders on small-molecule microarrays, primary screen, biochemical, small-molecule microarray, 635 nm fluorescence scan (AID 1110). To be noted: LEFTY2 binding, higher = more signal.
Assay [4] has as its target Calmodulin-1 (Homo sapiens) (UniProt P0DP23). Nature of the assay: CALM1 binders on microarrays, EGTA buffer, profiling panel, biochemical, small-molecule microarray, Cy5-labelled CALM1 (AID 1111).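 Also: labelled calmodulin applied in Tris saline Tween buffer holding calcium plus EGTA and DTT.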 To be noted: Cy5-CALM1 binding fluorescence, higher = more signal.
Assay [5] has the same target. Nature of the assay: calcium-bound CALM1 binders on microarrays, profiling panel, artefact control for SMM control-protein annotation, biochemical, small-molecule microarray, Cy5-labelled CALM1, plus calcium (AID 1112).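 Also: score merges spot fluorescence with signal to noise from triplicate slides.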 Conditions: Cy5-CALM1 binding fluorescence, higher = more signal.
Assay [6] in a line: small-molecule microarray binders of probe aWnt5a, primary screen, biochemical, biotinylated probe, 635/667 nm fluorescence (AID 1113).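 Also: score merges 667 nm fluorescence intensity with signal-to-noise per printed feature.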 Conditions: higher = more signal.
A short description of assay [7]: small-molecule microarray binders of probe aShh, primary screen, biochemical, biotinylated probe, 635/667 nm fluorescence (AID 1114).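 Also: probe is biotin-labelled aShh protein from a stem cell growth factor screen; measures binding of labelled protein to compounds printed on the slide; score merges feature fluorescence at 667 nm with signal-to-noise.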 Conditions: higher = more signal.
Assay [8] in a line: small-molecule microarray binders of probe aNog, primary screen, biochemical, biotinylated probe, 635/667 nm fluorescence (AID 1115).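 Also: probe is biotinylated aNog protein used at 0.15 µg/mL for 1 h at 4 C; z-score combines 667 nm fluorescence of each spot with its signal to noise.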 To be noted: higher = more signal.
For assay [9], the target named is Torsin-1A-interacting protein 1 (Homo sapiens) (UniProt Q5JTV8). Kind of assay: LAP1 binders from COS7 cell lysate, primary screen, small-molecule microarray, 635/667 nm fluorescence (AID 1116). To be noted: COS7-hLAP1 lysate binding, 635 nm fluorescence, higher = more signal.
Chain of Torsin-1A-interacting protein 1 (Homo sapiens) (Q5JTV8 whole entry, looked up): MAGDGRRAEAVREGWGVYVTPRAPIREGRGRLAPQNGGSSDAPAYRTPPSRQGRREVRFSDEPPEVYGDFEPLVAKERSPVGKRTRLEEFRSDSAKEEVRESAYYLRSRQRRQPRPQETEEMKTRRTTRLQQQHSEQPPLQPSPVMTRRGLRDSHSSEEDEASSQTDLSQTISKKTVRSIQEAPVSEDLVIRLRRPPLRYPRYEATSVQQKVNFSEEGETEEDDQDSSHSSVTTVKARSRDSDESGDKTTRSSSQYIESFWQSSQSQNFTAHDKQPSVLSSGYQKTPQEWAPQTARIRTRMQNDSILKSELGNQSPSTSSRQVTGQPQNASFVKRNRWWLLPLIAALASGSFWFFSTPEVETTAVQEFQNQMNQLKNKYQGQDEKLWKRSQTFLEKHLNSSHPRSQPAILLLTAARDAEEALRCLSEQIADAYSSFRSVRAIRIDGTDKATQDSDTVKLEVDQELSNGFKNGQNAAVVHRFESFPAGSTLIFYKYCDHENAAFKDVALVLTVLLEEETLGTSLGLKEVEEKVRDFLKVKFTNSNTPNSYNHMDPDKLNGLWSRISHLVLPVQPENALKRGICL
Assay [10] has as its target Alpha-bungarotoxin (Bungarus multicinctus) (UniProt P60615). Nature of the assay: alpha-bungarotoxin binders on microarray, profiling panel, artefact control for SMM control protein annotation, biochemical, small-molecule microarray, Alexa647 label, 635/667 nm fluorescence (AID 1117). To be noted: alpha-BTX-A647 binding fluorescence, higher = more signal.
A further assay has as its target Albumin (Bos taurus) (UniProt P02769). Kind of assay: bovine serum albumin binders on microarray, profiling panel, artefact control for SMM control protein annotation, biochemical, small-molecule microarray, Alexa647 label, 635/667 nm fluorescence (AID 1118).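 Also: score merges 667 nm emission intensity and signal-to-noise per printed compound spot.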 Conditions: BSA-A647 binding, fluorescence 635 nm, higher = more signal.
Assay [11] can be described thus: small-molecule microarray binders of probe aXIP, primary screen, biochemical, NeuroSMM set, 635/667 nm fluorescence (AID 1119).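 Also: probe is the protein aXip251-270 applied at 1 µg/mL to compound-printed slides; binding of probe to printed compounds measured as 667 nm fluorescence plus signal to noise.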 Conditions: higher = more signal, called active from +8 up or from −8 down.
The nature of assay [12]: small-molecule binders of probe aNOTCH3, primary screen, biochemical, small-molecule microarray, 635/667 nm fluorescence (AID 1120).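 Also: probe is a biotin-tagged antibody raised against NOTCH3 rather than NOTCH3 protein; score merges spot fluorescence near 667 nm with spot signal to noise.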 To be noted: higher = more signal.
A short description of assay [13]: small-molecule binders of probe aNOTCH2, primary screen, biochemical, small-molecule microarray, 635/667 nm fluorescence (AID 1121).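 Also: score merges feature fluorescence read at 667 nm with its signal to noise.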 To be noted: higher = more signal.
Assay [14] deals with Carbonic anhydrase 2 (Homo sapiens) (UniProt P00918). Nature of the assay: CAII small-molecule binders, profiling panel, biochemical, small-molecule microarray, Alexa647-labelled CAII (AID 1122). To be noted: CAII-A647 binding fluorescence, higher = more signal.
A short description of assay [15]: COS7 lysate on small-molecule microarray, probe aHis, 635 nm (AID 1123).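 Also: z-score combines 667nm fluorescence intensity with signal-to-noise per printed compound spot.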 To be noted: COS7 cell lysate, fluorescence, higher = more signal.
The nature of assay [16]: compound binding in COS7 lysate, probe aLAP1, primary screen, cell lysate, small-molecule microarray (AID 1124).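 Also: lysate comes from COS7 cells expressing LAP1 and is applied at 0.3 µg/mL; score merges spot fluorescence near 667 nm with signal-to-noise over triplicate slides.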 To be noted: probe aLAP1, fluorescence, higher = more signal.
Another assay deals with Sam68 (KHDRBS1). Kind of assay: Sam68 small-molecule binders, primary screen, biochemical, small-molecule microarray, 635 nm fluorescence (AID 1125).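 Also: score merges 667 nm channel intensity with signal to noise over triplicate slides.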 To be noted: small-molecule microarray binding, higher = more signal.
Assay [17] deals with Chordin-like protein 2 (CHRDL2). Nature of the assay: CHRDL2 small-molecule binders, primary screen, biochemical, small-molecule microarray, 635 nm fluorescence (AID 1126).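 Also: printed compound slides probed with Chrdl2 protein at 4 µg/mL for 1 h at 4 C; score merges 667 nm emission intensity with signal to noise over three replicate slides.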 To be noted: small-molecule microarray binding, fluorescence 635 nm; higher = more signal.
The target of assay [18] is Concanavalin-A (Canavalia ensiformis) (UniProt P02866). Kind of assay: ConA small-molecule binders, primary screen, artefact control for SMM control protein annotation, biochemical, small-molecule microarray, Alexa647 label, 635 nm (AID 1127).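 Also: z combines 667 nm emission intensity with signal-to-noise across three replicate slides.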 To be noted: ConA-A647 binding fluorescence, higher = more signal.
Chain of Concanavalin-A (Canavalia ensiformis) (P02866 whole entry, looked up): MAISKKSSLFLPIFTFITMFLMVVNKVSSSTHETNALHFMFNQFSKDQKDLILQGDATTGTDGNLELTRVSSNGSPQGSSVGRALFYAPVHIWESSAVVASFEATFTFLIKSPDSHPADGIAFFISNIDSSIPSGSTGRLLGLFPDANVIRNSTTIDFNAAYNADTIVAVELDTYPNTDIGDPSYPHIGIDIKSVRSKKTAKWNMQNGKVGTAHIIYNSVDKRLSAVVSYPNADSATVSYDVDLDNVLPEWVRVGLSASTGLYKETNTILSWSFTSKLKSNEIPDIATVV

Molecules are shown by their SMILES. Calls of active or inactive are those of the source.

Chain of Left-right determination factor 2 (Homo sapiens) (O00292 whole entry, looked up): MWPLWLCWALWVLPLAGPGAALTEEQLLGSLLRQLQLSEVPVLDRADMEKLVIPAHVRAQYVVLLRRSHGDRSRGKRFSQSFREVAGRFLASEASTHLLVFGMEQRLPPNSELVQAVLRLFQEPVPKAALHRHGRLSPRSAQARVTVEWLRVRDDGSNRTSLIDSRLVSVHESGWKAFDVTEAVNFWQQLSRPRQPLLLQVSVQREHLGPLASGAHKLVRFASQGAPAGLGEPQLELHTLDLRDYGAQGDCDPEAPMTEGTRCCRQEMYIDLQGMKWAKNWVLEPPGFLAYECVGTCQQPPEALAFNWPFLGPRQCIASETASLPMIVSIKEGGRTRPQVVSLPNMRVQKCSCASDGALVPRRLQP
Chain of Alpha-bungarotoxin (Bungarus multicinctus) (P60615 whole entry, looked up): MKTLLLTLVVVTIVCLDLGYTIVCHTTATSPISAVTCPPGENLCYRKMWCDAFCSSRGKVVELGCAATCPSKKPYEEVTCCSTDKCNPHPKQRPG
Chain of Albumin (Bos taurus) (P02769 whole entry, looked up): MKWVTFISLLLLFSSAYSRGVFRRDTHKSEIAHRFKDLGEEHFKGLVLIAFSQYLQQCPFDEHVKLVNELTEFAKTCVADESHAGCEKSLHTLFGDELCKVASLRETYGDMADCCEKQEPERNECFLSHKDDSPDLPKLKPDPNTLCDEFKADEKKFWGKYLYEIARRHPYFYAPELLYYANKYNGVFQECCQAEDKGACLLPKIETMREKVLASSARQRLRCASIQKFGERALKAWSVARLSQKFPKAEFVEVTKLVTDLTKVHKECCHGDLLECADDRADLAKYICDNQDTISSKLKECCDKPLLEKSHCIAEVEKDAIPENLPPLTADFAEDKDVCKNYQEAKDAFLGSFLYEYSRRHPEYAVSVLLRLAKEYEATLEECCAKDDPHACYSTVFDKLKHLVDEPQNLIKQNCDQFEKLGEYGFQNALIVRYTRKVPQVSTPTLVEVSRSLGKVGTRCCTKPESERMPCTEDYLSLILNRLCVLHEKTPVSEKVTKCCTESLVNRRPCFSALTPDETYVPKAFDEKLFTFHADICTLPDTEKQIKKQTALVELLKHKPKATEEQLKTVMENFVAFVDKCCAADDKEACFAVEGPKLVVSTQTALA

As to `COc1ccc([Si](C)(C)[C@@H]2[C@@H](CCn3cc([C@H](O)c4ccccc4)nn3)O[C@]3(C(=O)N(c4ccccc4)c4ccccc43)[C@H]2C)cc1`, the composite z-score was -0.0404 in [1]; -0.184 in [3]; 0.052 in assay [4]; -0.336 in assay [5]; -0.096 in assay [6]; 0.413 in [7]. The composite z-score in assay [8] is 0.383; in assay [9], 0.0664; in [10] it was 0.351; in the assay with Albumin (Bos taurus), -0.591; in assay [12] it was -0.145; in [13], -0.131. Further, the composite z-score in assay [14] was 0.0028; in [15], 0.233; in assay [16], -0.232; in the assay with Sam68 (KHDRBS1) it was 0.548; in assay [17], -0.063; in [18], 0.503. The z-score in [2] is -3.76. Also, the composite Z-score in assay [11] is -0.424 (inactive).
On to `CC(C)[Si]1(C(C)C)OCc2cc(-c3ccc(-c4ccc(Cl)c(Cl)c4)o3)nc(CCc3ccccc3)c21`, for which the composite z-score was -0.655 in assay [1]; 0.198 in [3]; -0.307 in [4]; 0.688 in [5]; -0.054 in assay [6]; -0.601 in assay [7]. Also, the composite z-score in [8] was 0.428; in [9] it was -0.395; in assay [10], -0.327; with Albumin (Bos taurus), -0.176; in [12], -0.0362; in assay [13], -0.171. Further, the composite z-score in assay [14] was 0.384; in [15], 0.587; in assay [16], 0.112; in the assay on Sam68 (KHDRBS1), -0.0975; in assay [17], 0.0164; in [18] it was -0.843. This compound gave a z-score in assay [2] of -0.826. Further, the composite Z-score in [11] is 0.182 (inactive).
Take `CN(C)C(=O)[C@@]1(CCC(=O)OC(C)(C)C)N=C(c2ccc(OCCCO)cc2)O[C@H]1c1ccccc1CN=[N+]=[N-]`: the composite z-score in assay [1] is 1.5; in [3], -0.9; in [4], 1.18; in assay [5] it was 0.0572; in assay [6], 0.0044; in assay [7], 0.579. Further, the composite z-score is 1.32 in assay [8]; 2.74 in [9]; 0.548 in assay [10]; 1 with Albumin (Bos taurus); -0.0111 in assay [12]; -0.0206 in [13]. The composite z-score was 0.825 in assay [14]; 3.22 in [15]; 0.626 in assay [16]; 1.29 with Sam68 (KHDRBS1); -0.409 in assay [17]; 0.613 in assay [18]. For the same compound, the z-score in assay [2] was -1.61. Besides, the composite Z-score in [11] is -0.181 (inactive).
Turning to `NC(=O)[C@H]1[C@@H]2C(=O)O[C@@H](c3ccccc3)[C@@H](c3ccccc3)N2[C@@H](c2ccc(O)cc2)[C@]12C(=O)Nc1ccc(C#CC3=CCCCC3)cc12`, the composite z-score was 1.42 in [1]; -0.443 in assay [3]; 0.0791 in assay [4]; -0.413 in [5]; -0.0792 in assay [6]; -0.279 in [7]. Further, the composite z-score is -0.185 in [8]; 0.731 in [9]; 1.02 in [10]; 0.396 with Albumin (Bos taurus); -0.0273 in [12]; -0.156 in assay [13]. Also, the composite z-score in [14] was 0.293; in [15] it was 2.13; in assay [16], 0.249; in the assay on Sam68 (KHDRBS1) it was 0.662; in assay [17], -0.758; in assay [18], 0.565. Further, the z-score in [2] was -1.49. Further, in assay [11], the composite Z-score was 0.224 (inactive).
For the compound `CN(C)C(=O)[C@]1(CCS(=O)(=O)c2ccccc2)N=C(c2ccc(OCCCO)cc2)O[C@@H]1c1ccccc1`, the composite z-score in [1] is 1.44; in [3], 0.389; in [4] it was 1.72; in [5], 0.513; in assay [6], -0.034; in assay [7] it was 0.582. Also, the composite z-score in assay [8] is -0.565; in [9], 1; in assay [10], 0.915; with Albumin (Bos taurus) it was 0.907; in assay [12], 0.201; in assay [13] it was -0.0676. For the same compound, the composite z-score was 0.769 in assay [14]; 2.99 in [15]; 0.565 in assay [16]; 1.3 in the assay with Sam68 (KHDRBS1); -0.0707 in [17]; 0.937 in assay [18]. The compound also showed a z-score in assay [2] of -2.25. Further, the composite Z-score in [11] is 0.462 (inactive).

Source of the values: PubChem BioAssay.
